Sampled rows, rich in hits. Any-hit rate of the full collection: about 21%.
DT40 TDP1 no CPT – qHTS for Inhibitors of human tyrosyl-DNA phosphodiesterase 1 (TDP1): qHTS in cells in absence of CPT; DT40 Tdp1-/- hTDP1 cells, no CPT, ATP luminescence, 48 h; Potency, µM (titrated, usually from 46.2 µM), without a hit: top-dose activity change, negative = growth inhibition, usual class: inhibitors; actives 15% (n = 420,000); further: potency means the concentration at half of the fitted maximal effect; on the % scale 0 is the no-effect control and ±100 the full control effect; nearly all actives have a fitted effect of over 55% in size
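Readout: luminescence from CellTiter-Glo after 30 min in the dark at RT. Cells: DT40 Tdp1-/- with stable hTDP1, 400/well. Exposure: compounds alone, ≥48 hr, 37 °C.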
DT40 TDP1 CPT – growth inhibition of DT40 Tdp1-/-;hTDP1 cells with camptothecin (screen for TDP1 inhibitors) | chicken DT40 Tdp1-/-;hTDP1 cells + 20 nM CPT, ATP luminescence, 48 h | AID 686979 | Potency, µM (titrated, usually from 46.2 µM), for inactives: at the highest dose activity change, negative = growth inhibition, hits mostly inhibitors | actives 12% (n = 420,000); further: potency means the concentration at half of the fitted maximal effect; on the % scale 0 is the no-effect control and ±100 the full control effect; nearly all actives have a fitted effect of over 55% in size
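Chicken DT40 Tdp1-/- cells complemented with human TDP1, 400 cells/well, exposed to compounds plus 20 nM camptothecin for at least 48 h at 37 C; viability read as ATP content by CellTiter-Glo luminescence.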
IL1B secr inh – blocks inflammasome-driven IL-1 beta release | THP-1 LPS/ATP IL-1B secretion, AlphaLISA, 16 h; stronger effect = lower value | activity change, % at 57.5 µM | actives 4.7% (n = 360,000) | AID 743279; in the data active means activity change below about -50%; inconclusive means mostly about -30% to -49%; further: on the % scale 0 is the no-effect control and ±100 the full control effect
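THP-1 cells pretreated 1 hr with compounds (up to 57.5 uM final), then stimulated with LPS (250 ng/mL final) plus ATP (1.25 mM final); secreted IL-1B measured by AlphaLISA after 16 hr, decreased signal indicating inhibition.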
ClpP mod – qHTS Assay for Activators of ClpP. AID 651965, 2013. purified B. subtilis ClpP, FRET peptide cleavage, 20 min. Potency, µM (top dose mostly 57.5 µM), for inactives: at the top dose activity change, negative = active. ATP-dependent Clp protease proteolytic subunit (Bacillus subtilis (strain 168)), P80244. actives 1.9% (n = 340,000); active means well fitted falling curve with a large enough effect; inconclusive means small, poorly fitted or top-dose-only effect; inactive means no such curve, though single readings can be large or run the other way; further: potency means the concentration at half of the fitted maximal effect; the source files actives as falling curves though it sought activators and does not explain the sign; nearly all actives have a fitted effect of over 65% in size
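Buffer: 100 mM Tris/HCl pH8, 100 mM KCl, 0.05% low protease BSA, 2.5% glycerol, 0.01% Tween-20. ClpP 10 microg/mL final; 20 min RT; delta FRET normalized to ADEP and DMSO controls.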
DRD3 agonist – agonists of human D3 dopamine receptor; P35462; D3R DiscoveRx beta-arrestin cells, luminescence, 90 min; max activation, %; actives 0.58% (n = 410,000); AID 652048; in the data active means max activation above about 30%; further: 0% is about no effect
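Agonist-mode cell screen: cells plated at 1500/well and incubated overnight at 37 °C, then exposed to library compounds for 90 min at 37 °C. Detection reagent was added for 30–60 min at room temperature, and luminescence was read.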
D3 antag – D3 dopamine receptor (human) antagonism; P35462; D3R cells, DiscoveRx beta-arrestin luminescence, antagonist mode; stronger effect = lower value; max response, negative = inhibition, %; actives 2.5% (n = 360,000); in the data active means max response below about -50%; inconclusive means no clear call, values can overlap the other calls; further: on the % scale 0 is the no-effect control and ±100 the full control effect
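Cells plated overnight at 1500 cells/well, then exposed to library compounds with dopamine controls for 90 minutes at 37 degrees C. DiscoveRx reagent added for 30–60 minutes at room temperature; luminescence read, quantitative HTS format.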
Starred values were filed as active, the others as inactive; ! = not confirmed by another sample. Unless noted, the call rests on the fitted dose curve; in most records, active means well fitted inhibition curve with a large enough effect; inconclusive means small, poorly fitted or top-dose-only effect; inactive means flat fitted curve, though single readings scatter.

How did CCOC(=O)c1ccccc1NC(=S)N1CCN(C2CCCCC2)CC1 do in these assays?
DT40 TDP1 no CPT: inconclusive; DT40 TDP1 CPT: -30%; IL1B secr inh: -8; ClpP mod: -2%; DRD3 agonist: -5; D3 antag: -11

How did Cc1nn(-c2ccccc2)c(C)c1NC(=O)COc1ccc([N+](=O)[O-])cc1 do in these assays?
DT40 TDP1 no CPT: 15µM*; DT40 TDP1 CPT: inconclusive; IL1B secr inh: -17; ClpP mod: -3%; DRD3 agonist: 4; D3 antag: 1

What do the screens show for `Cc1nc(C)c(C(=O)N2CCCC(C(=O)c3ccc4ccccc4c3)C2)s1` (stereo not given)?
DT40 TDP1 no CPT: 33µM*; DT40 TDP1 CPT: inconclusive; IL1B secr inh: -1; ClpP mod: inconclusive; DRD3 agonist: 0; D3 antag: -3

How did CCOC(=O)c1ccc2c(c1)nc(SCc1cn3ccsc3n1)n2CC do in these assays?
DT40 TDP1 no CPT: 16µM*; DT40 TDP1 CPT: inconclusive; IL1B secr inh: inconclusive; ClpP mod: 0%; DRD3 agonist: -4; D3 antag: 21

How did Cc1ccc(Cn2c(C)c(C(=O)NCC(C)C)sc2=O)cc1 do in these assays?
DT40 TDP1 no CPT: inconclusive; DT40 TDP1 CPT: inconclusive; IL1B secr inh: -24; ClpP mod: 2%; DRD3 agonist: 6; D3 antag: 36

What do the screens show for `COc1cccc(C2=NN(C(=O)CCCC(=O)O)C(c3cccs3)C2)c1` (stereo not given)?
DT40 TDP1 no CPT: 2%; DT40 TDP1 CPT: 2%; IL1B secr inh: 27; ClpP mod: -25%; DRD3 agonist: 5; D3 antag: 3

Results for COC(=O)C1=C(C)N(Cc2ccccc2)C(=NCc2cc(OC)c(OC)c(OC)c2)N[C@H]1c1ccccc1 ?
DT40 TDP1 no CPT: 15µM*; DT40 TDP1 CPT: 21µM*; IL1B secr inh: inconclusive; ClpP mod: 1%; DRD3 agonist: -16; D3 antag: -8

What do the screens show for `COc1ccc(C2C(=O)N(C3CCC(C)CC3)CC(=O)N2C2CCCCC2)cc1OC` (stereo not given)?
DT40 TDP1 no CPT: inconclusive; DT40 TDP1 CPT: inconclusive; ClpP mod: 1%; DRD3 agonist: 6

How did CCC1CCCCN1CCCn1c(=S)[nH]c2ccccc2c1=O (stereo not given) do in these assays?
DT40 TDP1 no CPT: -13%; DT40 TDP1 CPT: -2%; IL1B secr inh: 23; ClpP mod: 20µM*; DRD3 agonist: 3; D3 antag: 0

How did Cc1ccc(C)c(N2CCN(CC(=O)Nc3ccc([N+](=O)[O-])cc3C(=O)Nc3ccccc3F)CC2)c1 do in these assays?
DT40 TDP1 no CPT: inconclusive; DT40 TDP1 CPT: inconclusive; IL1B secr inh: 30; ClpP mod: 1%; DRD3 agonist: 50*; D3 antag: 17

How did COc1ccc(NC(=O)[C@H](C)NC(=O)C2CCN(S(=O)(=O)c3ccc(C)cc3)CC2)cc1OC do in these assays?
DT40 TDP1 no CPT: 8%; DT40 TDP1 CPT: -1%; IL1B secr inh: -12; ClpP mod: -4%; DRD3 agonist: 2; D3 antag: -8

Results for CCOC(=O)c1ccc(Oc2nc(OC)cc(OC)n2)cc1 ?
DT40 TDP1 no CPT: -8%; DT40 TDP1 CPT: 0%; IL1B secr inh: 6; ClpP mod: -2%; DRD3 agonist: 1; D3 antag: -3

How did CSc1ccc(CN2CCC(C)(Oc3ccc(CC#N)cc3)C2)cc1 (stereo not given) do in these assays?
DT40 TDP1 no CPT: inconclusive; DT40 TDP1 CPT: inconclusive; IL1B secr inh: -22; ClpP mod: -2%; DRD3 agonist: -14; D3 antag: -27

What do the screens show for `Cc1nn(-c2ccc([N+](=O)[O-])cc2)c2c1C(c1cccc(Br)c1)N1C(=N2)C(=O)Nc2ccccc21` (stereo not given)?
DT40 TDP1 no CPT: 3.3µM*; DT40 TDP1 CPT: 2.6µM*; IL1B secr inh: 3; ClpP mod: 2%; DRD3 agonist: -1; D3 antag: 20

How did COc1ccccc1OCc1ccc(C(=O)Nc2cc(OC)c(OC)c(OC)c2)o1 do in these assays?
DT40 TDP1 no CPT: inconclusive; DT40 TDP1 CPT: inconclusive; IL1B secr inh: inconclusive; ClpP mod: 1%; DRD3 agonist: 0; D3 antag: 9

How did Cc1ccc(OCC(=O)NCC(c2ccc(Cl)cc2)N2CCCCC2)cc1 (stereo not given) do in these assays?
DT40 TDP1 no CPT: inconclusive; DT40 TDP1 CPT: inconclusive; ClpP mod: -1%; DRD3 agonist: -19

What do the screens show for `Clc1ccc(-c2nnc3n2CCCCC3)cc1`?
DT40 TDP1 no CPT: 8%; DT40 TDP1 CPT: -11%; IL1B secr inh: 71; ClpP mod: -2%; DRD3 agonist: 1; D3 antag: -21

Results for NC(=O)C1CC(=O)N(c2ccc(OCc3ccc(Cl)cc3)cc2)C1 (stereo not given) ?
DT40 TDP1 no CPT: 23µM*; DT40 TDP1 CPT: inconclusive; IL1B secr inh: -3; ClpP mod: 0%; DRD3 agonist: 4; D3 antag: -1

Results for C=CC[C@@H](CC(=O)N[C@@H](CO)Cc1ccccc1)C(=O)N[C@H](COC(=O)[C@@H](CC=C)CC(=O)OC(C)(C)C)Cc1c[nH]c2ccccc12 ?
DT40 TDP1 no CPT: 3.7µM*; DT40 TDP1 CPT: 16µM*; IL1B secr inh: inconclusive; ClpP mod: -2%; DRD3 agonist: -10; D3 antag: -6

Results for CCN1CCN(C(c2ccccn2)c2c(NC(=O)c3ccccc3)sc(C)c2C)CC1 (stereo not given) ?
DT40 TDP1 no CPT: 8.2µM*; DT40 TDP1 CPT: 8.2µM*; IL1B secr inh: inconclusive; ClpP mod: -2%; DRD3 agonist: -12; D3 antag: -22

What do the screens show for `Cc1cccc2c1-c1sc(C(=O)NCCc3ccc(Cl)cc3)cc1CO2`?
DT40 TDP1 no CPT: 7.3µM*; DT40 TDP1 CPT: 13µM*; ClpP mod: 4%; DRD3 agonist: -5

How did COCCCNC(=O)COc1cc2c(c3oc(=O)c(C)c(C)c13)CCC(C)(C)O2 do in these assays?
DT40 TDP1 no CPT: 2.1µM*; DT40 TDP1 CPT: inconclusive; IL1B secr inh: -7; DRD3 agonist: -19; D3 antag: -25

What do the screens show for `COc1cc(-c2noc(-c3ccco3)n2)cc(OC)c1OC`?
DT40 TDP1 no CPT: inconclusive; DT40 TDP1 CPT: inconclusive; IL1B secr inh: -8; ClpP mod: -4%; DRD3 agonist: 1; D3 antag: 16

Results for C=CCNc1nc(-c2sc(NC(=O)CC)nc2C)cs1 ?
DT40 TDP1 no CPT: inconclusive; DT40 TDP1 CPT: inconclusive; IL1B secr inh: inconclusive; ClpP mod: -7%; DRD3 agonist: -8; D3 antag: -18

Results for Cc1cc2ccccc2c(=O)n1CC(=O)NCC(=O)N1CCN(c2ccccc2)CC1 ?
DT40 TDP1 no CPT: -22%; DT40 TDP1 CPT: -19%; IL1B secr inh: 0; ClpP mod: -26%; DRD3 agonist: -8; D3 antag: -52*

Bioassay records as filed in PubChem.
